High-throughput results from PubChem BioAssay.
PLC-beta3 inh: inhibitors of human phospholipase C beta3; hit rate 0.18% among 370,000; Purified PLC-beta3, fluorogenic substrate, fluorescence; Q01970; inhibition, % at 12.2 µM;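 also: 0% = median of compound wells on plate and 100% = full blocker control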
DAGLB inhibitor: blocks human DAGLB lipase activity | Q8NCG7 | HEK293T DAGLB membrane lysate, EnzChek fluorogenic substrate | inhibition, % at 5.17 µM | hit rate 0.059% among 340,000; in the data active = inhibition above about 34%;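 also: 0% = enzyme with vehicle and 100% = wells lacking enzyme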
HGIII-sPLA2 inh: Inhibits HGIII-sPLA2 liposome hydrolysis, primary screen; hit rate 0.56% among 370,000; QFRET BODIPY PC-A2 liposome hydrolysis, fluorescence; inhibition, % at 12.2 µM;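 active = inhibition above mean plus 3 SD of compounds lying within the high and low control bounds, cut at about 19% in these data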;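 also: 0% = median of test compound wells and 100% = no enzyme DMSO wells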
PLCg1 inh: inhibitors of human phospholipase C gamma1 | purified PLC-gamma1, fluorogenic substrate, fluorescence | inhibition, % at 12.2 µM | hit rate 0.84% among 370,000 | AID 720700; in the data active = inhibition above about 9.5%
PLCg1 ctr: PLC-gamma1 inhibition, counter-screen for PLC-beta3 hits; shares compounds with PLCg1 inh; purified PLC-gamma1, fluorogenic substrate, fluorescence; hit rate 3.1% among 3,300; inhibition, % at 12.3 µM; in the data active = inhibition above about 9.5%
PLCb3 confirm: human PLC-beta3 inhibition, confirmation; shares compounds with PLCg1 inh; purified PLC-beta3, fluorogenic substrate fluorescence; inhibition, % at 12.3 µM; hit rate 1% among 3,300
* = called active by the depositor; x = no result given. A selection: hits, their analogues and other compounds. The true share with any hit is near 1.5%. Rule as the data show it, unless noted: active = inhibition above about 11%; inactive = the rest.

SMILES	PLC-beta3 inh	DAGLB inhibitor	HGIII-sPLA2 inh	PLCg1 inh	PLCg1 ctr	PLCb3 confirm
CCOC(=O)c1c(C)n(-c2ccc(C)cc2)c2c(CC(C)=O)c(Br)c(OC)c(O)c12	7	-2	10	10*	-5	-3
COc1cc(/C=C/C(=O)c2ccccc2)cc(OC)c1OC	-3	x	3	1	x	x
O=C(COC(=O)C1=COCCO1)Nc1ccccc1Oc1ccccc1	11*	-1	-3	4	-2	1
c1ccc(Cn2ncc3c(N4CCN(C(c5ccccc5)c5ccccc5)CC4)ncnc32)cc1	-5	-10	0	-1	x	x
CCC(CC)COC(=O)C1=C(C)NC(=O)NC1c1ccccc1Br (stereo not drawn)	-3	2	4	1	x	x
O=C(CNS(=O)(=O)c1ccccc1Br)OCC(=O)N1CCc2ccccc21	-1	-1	-11	0	x	x
COC(=O)C1=CN(c2ccc(Oc3ccccc3)cc2)C(N)=C(C#N)C1c1cccc(OC)c1OC (stereo not drawn)	-16	x	11	-7	x	x
COc1ccc(/C=C/C(=O)NC2=NCCS2)c(OC)c1	-52	x	3	-43	x	x
CCN(C(=O)/C=C/c1ccccc1)C1CCCCC1	0	-2	12	-2	x	x
c1ccc(CN2CCN(C(c3ccccc3)c3ccccc3)CC2)cc1	1	-8	7	11*	-5	2
CSc1ncccc1C(=O)NC1CCCc2c1cnn2-c1ccc(C)c(C)c1 (stereo not drawn)	-8	-5	-6	11*	2	0
CC(C)(C)c1ccccc1OCC(O)CN1CCN(c2ccccn2)CC1 (stereo not drawn)	-4	-8	11	12*	0	-2
O=C(c1ccc2snnc2c1)N1CCN(c2ccccn2)CC1	6	0	13	15*	-5	0
Nc1[nH]nc2nc(N3CCCC3)nc(-c3ccccc3)c12	0	2	1	-1	x	x
Cc1cccc(-n2cc(CN(C)Cc3nccn3C)c(-c3cccc(F)c3)n2)c1	4	-2	-11	11*	-4	-1
Cc1nn(CC(=O)N2CCN(c3ccccc3)CC2)c(C)c1[N+](=O)[O-]	-6	0	6	0	x	x
CCOC(=O)N1CCN(C(=O)C[C@H]2C[C@@]3(C(=O)OC)C(=C[C@H](COCc4ccccc4)O[C@@H]3C)N(CCc3ccc(OC)c(OC)c3)C2=O)CC1	2	x	-3	-1	x	x
CN1CCN(c2ccc([N+](=O)[O-])cc2C(=O)c2ccc(Br)cc2)CC1	1	0	5	3	x	x
Cc1ccc(Oc2ccc(/C=N/O)cn2)cc1	1	-2	5	14*	-2	2
NS(=O)(=O)c1ccc(NC(=S)NC(=O)C2CCCCC2)cc1	8	-1	5	11*	-5	-5
O=C(CSc1nnc(-c2ccco2)n1Cc1ccco1)c1ccc([N+](=O)[O-])cc1	3	x	-38	2	x	x
O=S(=O)(c1ccccc1)N(CC(F)(F)F)c1ccc(C(O)(C(F)(F)F)C(F)(F)F)cc1	4	x	-7	12*	-11	-7
S=C1NNC2(NN1)C1CC3CC(C1)CC2C3	4	-5	18	6	x	x
COC1=C[C@H](C(=O)N[C@H]2CCCC[C@@H]2NC(C)=O)[C@@]2(C)Cc3ccccc3[C@H]2CC1=O	-2	x	12	0	x	x
Cc1ccc(C=NNC(=O)CSc2nc3sc4c(c3c(=O)n2-c2ccccc2)CCCC4)s1	1	x	0	-3	x	x
SMILES	PLC-beta3 inh	DAGLB inhibitor	HGIII-sPLA2 inh	PLCg1 inh	PLCg1 ctr	PLCb3 confirm
COC(=O)[C@]12C[C@H](CC(=O)NCc3cccs3)C(=O)N(Cc3cccc4ccccc34)C1=C[C@H](COCc1ccccc1)O[C@@H]2C	-2	x	-17	4	x	x
C=CCn1c(C2CC2)n[nH]c1=S	0	0	13	2	x	x
O=C(O)CNC(=O)C1(NC(=O)OCc2ccccc2)CCCC1	17*	-1	7	8	-3	0
Clc1nc(Cl)nc(N(c2ccccc2)c2ccccc2)n1	6	-1	5	9.6*	-5	0
COC(=O)[C@@]12CCCCC3=C1N(CCC3)C(=O)[C@H]2CC(=O)N1CCN(C(=O)C2CC2)CC1	2	x	5	4	x	x
COCCCNC(=O)C[C@H]1C[C@@]2(C(=O)OC)C(=C[C@H](COCc3ccccc3)O[C@@H]2C)N(Cc2cccc3ccccc23)C1=O	-2	x	-17	7	x	x
CCCCNC(=O)C[C@H]1C[C@@]2(C(=O)OC)C(=C[C@H](C(C)C)O[C@@H]2C2CC2)N(CCC2=CCCCC2)C1=O	5	x	0	0	x	x
Cc1ccccc1-n1ccnc1SCC(=O)O	12*	-3	0	8	-4	-5
COc1cc(OC)c(S(=O)(=O)Nc2ccccc2NC(=O)CN2CCOCC2)cc1NC(C)=O	2	-2	7	15*	-6	-4
O=S1(=O)CCN(CCc2ccccc2)CC1	12*	0	2	6	-8	-12
CC(=O)N1CCC(c2c[nH]c3ccccc23)CC1	0	0	0	2	x	x
CCCOc1cccc(/C=N/NC(=O)c2csc(C)c2C)c1	5	-10	9	11*	-4	-2
O=C(NC(=S)N1CCc2ccccc21)c1ccccc1Br	5	-1	13	11*	-3	4
Cc1ccc(/C=N/N2CCN(Cc3ccccc3)CC2)cc1	-5	-5	3	1	x	x
OC(CN1CCCCC1)CN1CCCCC1	-95	1	-5	11*	-3	0
O=C(Nc1ccc(C(O)(C(F)(F)F)C(F)(F)F)cc1)c1ccc(Cl)cc1	-1	x	-13	2	x	x
CC(C)CN(C(=O)COC(=O)Cc1n[nH]c(=O)c2ccccc12)C1CCS(=O)(=O)C1 (stereo not drawn)	2	1	2	12*	-7	-2
CCOC(=O)C1CCN(C(=O)c2ccc(Br)o2)CC1	5	-2	-2	10*	-6	-14
COc1cc(CN2CCC(C)CC2)ccc1OCc1ccccc1	-2	-2	-9	15*	5	4
CCC(Sc1nc(C)cc(C)n1)C(=O)Nc1cc(C)on1 (stereo not drawn)	11*	-3	-2	11*	-6	-1
COC(=O)C[C@H]1CC[C@@H]2[C@H](COc3ccc(NS(C)(=O)=O)cc3C(=O)N2C)O1	0	x	5	-1	x	x
Cc1cc(C(=O)N2CCN(c3ccc([N+](=O)[O-])cc3)CC2)no1	9	1	0	9.5*	-4	-3
